Measured values: PubChem BioAssay (NCI)
Compounds without any hit were thinned out: in the full panel of roughly 83,000, 20% have a hit.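 A percent growth of 40 corresponds to 60% growth inhibition; 0 means no net growth; -100 means all cells died. Active threshold: below 10.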 A number with no mark means an inactive call. Active and inactive are the calls of the source.

Each compound was assayed on HL-60(TB) leukemia (assay: NCI-60 one-dose screen, 48 h (100 = growth as untreated, 0 = no growth, -100 = all killed)). Conditions: 10 µM unless noted.

Question: How did the growth turn out when Cc1cc(-c2cc(O)ccc2Cl)cc2nnc(Nc3ccc(OCCN4CCCC4)cc3)nc12 was run?
Answer: The growth was -63.5% (active).

Question: With NC1C(N)C(N)C1N (configuration not stated) as the compound, how does the growth read?
Answer: The growth was 93.8%.

Question: Which growth does the source give for CCCN1CN2C(=O)N3CN(CCC)CN4C(=S)N(C1)C2C34 (configuration not stated) here?
Answer: Its growth is 95%.

Question: With O=P(O)(c1ccccc1)c1ccccc1I as the compound, how does the growth read?
Answer: Its growth is 117%.

Question: For Cc1nc2ccc(-n3c(-c4ccc(Cl)cc4)nc4ccccc4c3=O)cc2n1Cc1ccccc1, which growth is on record?
Answer: The growth was 78.2%.

Question: With COc1cc2c(cc1O)CCc1cc(O)cc(OC)c1-2 as the compound, how does the growth read?
Answer: The growth was 76.4%.

Question: With CCn1c(Cc2ccccc2Nc2c(Cl)cccc2Cl)nnc1SCC(=O)NN1C(=O)/C(=C/c2cc(OC)c(O)c(OC)c2)SC1=S as the compound, how does the growth read?
Answer: The growth was -1.07% (active).

Question: Which growth does the source give for COc1ccc(-c2nc(-c3ccccc3)c(-c3ccccc3)[nH]2)cc1OC1CCCC1 here?
Answer: The growth was 83.1%.

Question: Which growth does the source give for C=C1C(=O)C2CCN1CC2 here?
Answer: Its growth is 97.4%.

Question: With BrC1=C(Br)C(Br)(Br)C(Br)=C1Br as the compound, how does the growth read?
Answer: The growth was 27.4%.

Question: For Cc1ccc(-c2nc(C(Cl)Cl)nc3cc(C)nn23)cc1, which growth is on record?
Answer: Its growth is -1.36% (active).

Question: With O=S1(=O)C=C(c2ccccc2)C(c2ccccc2)=C1 as the compound, how does the growth read?
Answer: Its growth is -16.3% (active).

Question: How did the growth turn out when COCCOc1cc2ncnc(N3CCN(S(=O)(=O)c4ccccc4Cl)CC3)c2cc1OCCOC was run?
Answer: Its growth is 56%.

Question: With [O-][n+]1ccccc1CCN(O)CCc1cccc[n+]1[O-] as the compound, how does the growth read?
Answer: The growth was 74.2%.

Question: COc1ccc(Cn2cc3c(c2-c2cc(OC)c(OC)c(OC)c2)CCc2cnoc2-3)cc1[N+](=O)[O-] was tested. Which growth did it give?
Answer: Its growth is 11%.

Question: For C=C(C)[C@@H]1CC[C@]2(COC(=O)c3ccccc3C(=O)O)CC[C@]3(C)[C@H](CC[C@@H]4[C@@]5(C)CC[C@H](OC(=O)c6ccccc6C(=O)O)C(C)(C)[C@@H]5CC[C@]43C)[C@@H]12, which growth is on record?
Answer: The growth was 37.8% [100 µM].

Question: For CCCCN(CCCC)CCCN=c1nc2c(c(N)n1-c1ccccc1)c(=S)n(-c1ccccc1)c(=S)n2-c1ccccc1, which growth is on record?
Answer: Its growth is -74.8% (active).

Question: Which growth does the source give for Cn1ccnc1C(=O)/C=C/c1ccc(C(=O)Nc2nc3ccccc3[nH]2)cc1 here?
Answer: Its growth is 26.7%.

Question: For COc1cc(/C=C/c2cc(/C=C/c3ccc(O)c(OC)c3)n(C(=O)Nc3ccc(F)c(Cl)c3)n2)ccc1O, which growth is on record?
Answer: Its growth is -28.9% (active).

Question: Which growth does the source give for N/C(=N\c1nc2ccccc2s1)NC(=NC1CCCCC1)NC1CCCCC1 here?
Answer: The growth was -36.3% (active).

Question: Which growth does the source give for CC(=O)O[C@H]1CC[C@@]2(C)[C@@H](CC[C@@H]3[C@@H]2CC[C@@]2(C)[C@H]3CC[C@]2(O)C(C)=O)C1 here?
Answer: The growth was 93.5%.

Question: Which growth does the source give for CC1=CC(=O)N(c2cccc3c(N4C(=O)C=C(C)C4=O)cccc23)C1=O here?
Answer: Its growth is -1.53% (active).
